Consider seven molecules from PubChem BioAssay.

The term inhibition denotes the relative decrease from the control value, in per cent.

Assay [1] in a line: blockers of polyQ-driven CASP3 activation – cell-based (AID 1583). The note with it: polyglutamine-induced caspase-3 activation, cell assay; stronger effect = higher value;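 tested at 10 µM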.
Assay [2] is described as follows: yeast 75Q aggregation reduction – 75Q-TubU reporter (AID 1593). To be noted: Yeast 75Q polyglutamine aggregation reporter.
The nature of assay [3]: restoration of touch response, mutant HTT neurons – whole organism, C. elegans mechanosensory neurons, N-terminal huntingtin (AID 1599). To be noted: C. elegans polyQ-huntingtin mechanosensory neurons, stronger effect = higher value.
A short description of assay [4]: blockers of cytochrome c efflux from mitochondria – biochemical, purified mitochondria (AID 1603).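 Note: mouse liver mitochondria challenged with calcium chloride; signal normalized to the plate average as 100%.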 To be noted: stronger effect = lower value.
Assay [5] is described as follows: polyglutamine aggregate formation blockers (AID 1604). The note with it: polyglutamine-induced protein aggregation inhibition assay; stronger effect = higher value; tested at 2.5 µM.
Assay [6] is described as follows: glutamate transport activators, MN-1 cells, MN-1 cell line (AID 1612).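 Note: tested at 1 µM final; 0% = mean of DMSO vehicle wells on each plate; positive means more glutamate uptake than control and negative means less.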 To be noted: MN-1 motor neuron cells, stronger effect = higher value.
Assay [7] can be described thus: 75Q-TubH aggregate inhibition, S. cerevisiae, yeast (AID 1616). To be noted: S. cerevisiae 75Q-TubH polyglutamine aggregation suppression; stronger effect = higher value.
The nature of assay [8]: compounds altering viability of human ES cells (AID 493140; call rule not given here;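 note: cells exposed to compounds for four days before counting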). To be noted: human embryonic stem cell survival screen; stronger effect = higher value.
Assay [9] has as its system Neuropilin-2 / VEGF-C interaction (human). Nature of the assay: small molecules blocking Neuropilin-2/VEGF-C interaction – biochemical, microplate binding format, z-score (AID 743281; call rule not given here). The note with it: microplate NRP2/VEGF-C binding assay; stronger effect = lower value.
A short description of assay [10]: modulation of C. elegans fzo-1 (AID 1259413; call rule not given here;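 note: fzo-1 mutant C. elegans worms in liquid wells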). To be noted: C. elegans fzo-1 modulator screen, mean read-out; stronger effect = higher value.
Assay [11] in a line: galactose survival enhancers in mitochondrial complex I cybrids – cell-based, galactose medium, ATP luminescence, primary screen (AID 1645843;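 active = z-score of at least 1.8 in each of two replicates, scored against plate mean and spread of sample wells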;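 note: positive z means more ATP and so rescue of galactose-driven cybrid death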). To be noted: complex I mutant cybrid cells, 72 h, stronger effect = higher value.
The test system of a further assay is F380Y/beta2Delta. The assay is described as follows: BK channel mutant inhibitors and activators – cell-based, U2OS BacMam, thallium flux, beta subunits, selectivity assay, profiling panel (AID 1259406).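 Note: initial slope of Thallos dye fluorescence rise after thallium is added; log ratio against the mean of 0.3% DMSO vehicle wells on the same plate.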 The note with it: U2OS BacMam BK variants, at 30 µM.
The target in assay [12] is Calcium-activated potassium channel subunit alpha-1 (Homo sapiens) + Leucine-rich repeat-containing protein 26 (Homo sapiens) (UniProt Q12791+Q2I0M4). Described as above. To be noted: U2OS BacMam BK variants, F380Y/Slo1WT/gamma1, at 30 µM.
The subject of the next assay is R275C. The assay is described as above. The note with it: U2OS BacMam BK variants, at 30 µM.
Another assay has as its system R275C/beta1. The description is as above. To be noted: U2OS BacMam BK variants, at 30 µM.
In another assay the test system is R275C/beta2Delta. The description is as above. The note with it: U2OS BacMam BK variants, at 30 µM.
Another assay relates to F380Y/beta1. Described as above. To be noted: U2OS BacMam BK variants, at 30 µM.
The subject of the next assay is F380Y/beta4. The description is as above. The note with it: U2OS BacMam BK variants, at 30 µM.
A further assay relates to R275C/beta4. The assay is described as above. The note with it: U2OS BacMam BK variants, at 30 µM.
The test system of the next assay is R275C/Slo1WT/beta2. Described as above. The note with it: U2OS BacMam BK variants, at 30 µM.

Values joined by “and” are separate entries in the source; they are usually repeats but may differ in a detail not shown here. Equal values may be shown once. For some of these results: Entries with a potency or affinity are not part of this list. Where a structure was tested more than once in an assay, its records may differ in their call. Active and inactive are the calls of the source.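 Rule for the calls, unless noted: active = thallium flux through the channel raised or lowered by more than 3 SD from vehicle-only wells, actives on both sides; inactive = the rest.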

Sequence of Calcium-activated potassium channel subunit alpha-1 (Homo sapiens) + Leucine-rich repeat-containing protein 26 (Homo sapiens) (Q2I0M4 whole entry, looked up, one chain of several): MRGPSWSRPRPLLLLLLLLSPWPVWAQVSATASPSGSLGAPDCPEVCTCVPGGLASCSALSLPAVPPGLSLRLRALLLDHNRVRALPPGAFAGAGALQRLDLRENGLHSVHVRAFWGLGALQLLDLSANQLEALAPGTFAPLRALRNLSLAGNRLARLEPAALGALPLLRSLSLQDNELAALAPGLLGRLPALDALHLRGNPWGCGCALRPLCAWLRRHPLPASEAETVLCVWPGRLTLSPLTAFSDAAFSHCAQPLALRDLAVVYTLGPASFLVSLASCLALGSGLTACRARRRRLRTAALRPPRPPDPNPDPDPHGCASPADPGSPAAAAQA

On to `Cc1c(OCC(F)(F)F)ccnc1CS(=O)c1nc2ccccc2[nH]1` (stereo not drawn), for which the inhibition in assay [1] is -8.62%. The score in assay [2] amounted to 0. Also, the rescue above control in assay [3] worked out at 4.9. In [4], the cytochrome c release ratio amounted to 0.73. Also, the inhibition of aggregation in assay [5] turned out to be 29.4%. In assay [6], the glutamate uptake change was -0.46%. In [7], this molecule displayed an aggregation suppression score of -0.00244. In addition, the survival in assay [8] is 14.6 (inactive). Further, the z-score in assay [9] was 0.0966 (inactive); in assay [11] it was -1.12 (inactive) and -0.8 (inactive) and -0.405 (inactive). Moreover, the mean signal in assay [10] is 250 (inactive).

With `CCN(CC)C(=S)SSC(=S)N(CC)CC`, the survival in assay [8] was 16.9 (inactive). Also, the z-score in assay [9] is -0.138 (inactive); in assay [11], -1.35 (inactive) and -1.44 (inactive) and -2.44 (inactive). For the same molecule, the mean signal in [10] is 249 (inactive). The log fold change Tl+ flux in the assay on F380Y/beta2Delta was 0.0251 (inactive); in assay [12] it was 0.093 (active); with R275C it was 0.00507 (inactive); in the assay with R275C/beta1, 0.145 (active); in the assay on R275C/beta2Delta, 0.0247 (inactive).

Take `C[C@@H]1C[C@H]2[C@@H]3CCC4=CC(=O)C=C[C@]4(C)[C@@]3(F)[C@@H](O)C[C@]2(C)[C@@]1(O)C(=O)CO`: the z-score in assay [11] was 0.135 (inactive) and 0.555 (inactive). Moreover, the log fold change Tl+ flux with F380Y/beta1 is 0.0534 (inactive); with F380Y/beta2Delta, -0.01 (inactive); in the assay on F380Y/beta4 it was -0.000275 (inactive); in [12] it was 0.0359 (inactive); with R275C, 0.0247 (inactive); in the assay on R275C/beta1 it was 0.0605 (inactive). The log fold change Tl+ flux is 0.000117 (inactive) with R275C/beta2Delta, 0.0627 (inactive) with R275C/beta4 and 0.0456 (inactive) with R275C/Slo1WT/beta2.

`CC(=O)OCC(=O)[C@@]1(O)CC[C@H]2[C@@H]3CCC4=CC(=O)CC[C@]4(C)[C@H]3C(=O)C[C@@]21C`: the z-score in assay [11] is 0.82 (inactive) and 2.46 (active). For the same molecule, the log fold change Tl+ flux in the assay with F380Y/beta1 was 0.0066 (inactive); in the assay with F380Y/beta2Delta it was -0.0255 (inactive); in the assay on F380Y/beta4, -0.0455 (inactive); in assay [12] it was -0.0083 (inactive); with R275C, 0.0275 (inactive); with R275C/beta1 it was -0.0466 (inactive). Moreover, the figures for the log fold change Tl+ flux with R275C/beta2Delta, in the assay on R275C/beta4 and in the assay on R275C/Slo1WT/beta2 were -0.00407 (inactive), -0.00976 (inactive) and 0.0162 (inactive), respectively.

For `C[C@@H](O)[C@H]1C(=O)N2C(C(=O)O)=C(S[C@@H]3CN[C@H](C(=O)N(C)C)C3)[C@H](C)[C@H]12`, the survival in assay [8] is 4.17 (inactive). For the same molecule, the z-score in assay [9] was -0.132 (inactive); in [11], 1.23 (inactive). Besides, the mean signal in assay [10] is 272 (inactive). The log fold change Tl+ flux with F380Y/beta1 is 0.00288 (inactive); in the assay with F380Y/beta2Delta it was -0.00534 (inactive); in the assay with F380Y/beta4, -0.00589 (inactive); in assay [12], -0.0284 (inactive); in the assay on R275C, -0.0931 (inactive); in the assay on R275C/beta1, -0.0201 (inactive). For the same molecule, the log fold change Tl+ flux in the assay on R275C/beta2Delta was -0.042 (inactive); in the assay on R275C/beta4 it was 0.0148 (inactive); in the assay with R275C/Slo1WT/beta2, -0.00332 (inactive).

As to `CC1(C)O[C@@H]2C[C@H]3[C@@H]4CCC5=CC(=O)C=C[C@]5(C)[C@@]4(F)[C@@H](O)C[C@]3(C)[C@]2(C(=O)CO)O1`, the z-score in assay [11] was 0.21 (inactive). In addition, the log fold change Tl+ flux is 0.0642 (inactive) in the assay on F380Y/beta1; -0.014 (inactive) with F380Y/beta2Delta; 0.0499 (inactive) in the assay on F380Y/beta4; 0.106 (active) in [12]; -0.0106 (inactive) in the assay with R275C; 0.0867 (inactive) with R275C/beta1. For the same molecule, the log fold change Tl+ flux was 0.0611 (inactive) with R275C/beta2Delta, -0.0125 (inactive) in the assay with R275C/beta4 and -0.102 (inactive) in the assay on R275C/Slo1WT/beta2.

With `CCC(=O)O[C@]1(C(=O)CCl)[C@@H](C)C[C@H]2[C@@H]3CCC4=CC(=O)C=C[C@]4(C)[C@@]3(F)[C@@H](O)C[C@@]21C`, the z-score in assay [11] is -1.34 (inactive) and 0.04 (inactive). Moreover, the log fold change Tl+ flux with F380Y/beta1 is 0.254 (active); in the assay with F380Y/beta2Delta it was 0.293 (active); in the assay on F380Y/beta4, 0.236 (active); in assay [12], 0.157 (active); with R275C, -0.00176 (inactive); in the assay with R275C/beta1 it was 0.13 (active). Besides, the figures for the log fold change Tl+ flux with R275C/beta2Delta, in the assay on R275C/beta4 and in the assay on R275C/Slo1WT/beta2 were 0.172 (active), 0.386 (active) and 0.0324 (inactive), respectively.
